Consider nine compounds from PubChem BioAssay (NCI).

Test systems include HCT-15 colon; SNB-75 CNS; SNB-19 CNS; U251 CNS; PC-3 prostate; SK-MEL-5 melanoma; UACC-62 melanoma; LOX IMVI melanoma; SK-MEL-28 melanoma; SK-MEL-2 melanoma; SN12C renal; UO-31 renal; TK-10 renal; ACHN renal; CAKI-1 renal; CCRF-CEM leukemia; MOLT-4 leukemia; A498 renal; EKVX NSCLC.
Holding throughout (assay): NCI-60 one-dose screen, 48 h (100 = growth as untreated, 0 = no growth, -100 = all killed)
Common to all, as to conditions: 10 µM unless noted

Each structure is given as a SMILES string. This is part of a sample that, as a whole, favours compounds with a hit. Of some 83,000 tested, about 20% had one in any assay.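 Treatment: one concentration, 48 hours, 96-well format. Scoring: percent growth, with anything below 10 considered active.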 Values without a mark were called inactive. Calls of active or inactive are those of the source.

With `Nc1c(C(=O)Nc2cccc(C(F)(F)F)c2)sc2nc3c(cc12)CCCCCC3`, the growth was 19.3% in the assay on HCT-15 colon; -34% (active) in the assay with SNB-75 CNS; 25.9% with SNB-19 CNS; -18.4% (active) with U251 CNS; 52.4% with PC-3 prostate; 25.8% with SK-MEL-5 melanoma. For the same compound, the growth was 23.9% in the assay on UACC-62 melanoma; 21.5% in the assay with LOX IMVI melanoma; 10.4% in the assay on SK-MEL-28 melanoma; 51.4% in the assay on SK-MEL-2 melanoma; 5.73% (active) in the assay on SN12C renal; -2.04% (active) with UO-31 renal. Further, the growth in the assay with TK-10 renal was 5% (active); in the assay with ACHN renal, -35.6% (active); in the assay with CAKI-1 renal, 20.8%; in the assay with CCRF-CEM leukemia it was 51%; with MOLT-4 leukemia it was 45.6%.

For the compound `O=C(CCCn1c2c(sc3ccccc32)c(=O)n2nnc(-c3ccccc3)c12)NCCc1cnc[nH]1`, the growth in the assay with HCT-15 colon was -62.8% (active); in the assay on SNB-75 CNS, -55.1% (active); with SNB-19 CNS, 27.3%; in the assay with U251 CNS it was -83.2% (active); in the assay with PC-3 prostate, -84.5% (active); in the assay on SK-MEL-5 melanoma it was -67.1% (active). Further, the growth is -68.6% (active) in the assay with UACC-62 melanoma; -49.8% (active) with LOX IMVI melanoma; -92% (active) in the assay on SK-MEL-28 melanoma; -90.3% (active) in the assay on SK-MEL-2 melanoma; 1.75% (active) in the assay on SN12C renal; -90.3% (active) with UO-31 renal. In addition, the growth with TK-10 renal is -89.4% (active); with ACHN renal it was -19.4% (active); in the assay with CAKI-1 renal it was -84% (active); with A498 renal, 27.2%; in the assay with CCRF-CEM leukemia it was 38.4%; in the assay with MOLT-4 leukemia, 79.4%.

In the case of `NC(=O)c1c(NC(=O)c2ccc(OCC3CCCO3)cc2)sc2c1CCCC2` (centres undefined), the growth with HCT-15 colon was 101%; in the assay with SNB-75 CNS it was 135%; in the assay on SNB-19 CNS, 106%; with PC-3 prostate, 74.4%; in the assay with SK-MEL-5 melanoma, 78.2%; with UACC-62 melanoma, 85%. In addition, the growth in the assay with LOX IMVI melanoma is 105%; in the assay with SK-MEL-28 melanoma, 125%; with SK-MEL-2 melanoma, 84.9%; in the assay with EKVX NSCLC, 89.6%; in the assay on SN12C renal, 90.7%; with UO-31 renal it was 35%. Also, the growth was 126% in the assay with TK-10 renal; 106% with ACHN renal; 108% in the assay with CAKI-1 renal; 86.5% with A498 renal; 79.9% in the assay on CCRF-CEM leukemia.

Take `COc1cc(NS(C)(=O)=O)ccc1Nc1c2ccc([N+](=O)[O-])cc2nc2c(C)cccc12`: the growth is 12.4% with HCT-15 colon; 5.27% (active) in the assay on SNB-75 CNS; 21.2% with SNB-19 CNS; 0.458% (active) in the assay on U251 CNS; 8.53% (active) in the assay on PC-3 prostate; -0.826% (active) with SK-MEL-5 melanoma. Also, the growth is 16.2% in the assay with UACC-62 melanoma; -3.95% (active) in the assay on LOX IMVI melanoma; 41.7% with SK-MEL-28 melanoma; 25.4% in the assay with SK-MEL-2 melanoma; 2.9% (active) in the assay with SN12C renal; -3.4% (active) in the assay with UO-31 renal. Also, the growth was 5.21% (active) with TK-10 renal; -30.9% (active) with ACHN renal; -21.2% (active) with CAKI-1 renal; -23.5% (active) with A498 renal; -11.8% (active) with CCRF-CEM leukemia; -8.62% (active) in the assay with MOLT-4 leukemia.

As to `COc1ccc(S(=O)(=O)NCCNc2nccc(-c3c(-c4ccccc4)nc4sccn34)n2)cc1`, the growth with HCT-15 colon was 19.4%; with SNB-75 CNS, 21.8%; in the assay with SNB-19 CNS, 39.3%; with U251 CNS, 32.7%; with PC-3 prostate, 23.1%; in the assay with SK-MEL-5 melanoma, -80% (active). In addition, the growth in the assay on UACC-62 melanoma is 24.8%; with LOX IMVI melanoma, 18.8%; in the assay on SK-MEL-28 melanoma, 31.3%; in the assay with SK-MEL-2 melanoma, 2.98% (active); with SN12C renal it was 27.5%; with UO-31 renal, 18.6%. The growth is 47% in the assay on TK-10 renal; 10.3% in the assay on ACHN renal; 18.3% with CAKI-1 renal; 22.8% in the assay on CCRF-CEM leukemia; 5.16% (active) in the assay on MOLT-4 leukemia.

As to `COc1cccc(-c2nc3sccn3c2-c2ccnc(NCCCNS(=O)(=O)c3ccccc3)n2)c1`, the growth is 29.7% with HCT-15 colon; 92.6% with SNB-75 CNS; 95.5% in the assay with SNB-19 CNS; 71% with U251 CNS; 14.2% in the assay on UACC-62 melanoma; 28.9% in the assay on LOX IMVI melanoma. The growth is 43.4% in the assay on SK-MEL-28 melanoma; 58.1% in the assay on SK-MEL-2 melanoma; 55% with SN12C renal; 29.5% in the assay with UO-31 renal; 82% in the assay with TK-10 renal; 40.2% in the assay on ACHN renal. For the same compound, the growth was 52.5% with CAKI-1 renal and 30% in the assay with CCRF-CEM leukemia.

For `CCN1C(=O)N[C@H]2[C@@H]3NC(=O)c4ccc(Cl)n4[C@@H]3C[C@]21O`, the growth in the assay on HCT-15 colon is 13.4%; with SNB-75 CNS it was -2.5% (active); with SNB-19 CNS, -8.44% (active); with U251 CNS it was -5.63% (active); in the assay on PC-3 prostate, 9.77% (active); with SK-MEL-5 melanoma, -28.7% (active). The growth is -20.9% (active) with UACC-62 melanoma; -6.47% (active) in the assay on LOX IMVI melanoma; -37% (active) with SK-MEL-2 melanoma; 10.8% with EKVX NSCLC; -1.6% (active) with SN12C renal; 37.3% with UO-31 renal. Moreover, the growth is 4.37% (active) with TK-10 renal; 14.9% in the assay on ACHN renal; 31% with CAKI-1 renal; -0.0737% (active) in the assay on A498 renal; -7.16% (active) in the assay on CCRF-CEM leukemia; 0.842% (active) with MOLT-4 leukemia.

As for `COc1cc(C2C=C(C)N=C3SC=C(C)N32)cc(OC)c1OC` (centres undefined), the growth in the assay on HCT-15 colon is -20.4% (active); in the assay with SNB-75 CNS, 24.6%; in the assay on SNB-19 CNS, 33.5%; with U251 CNS it was -75.6% (active); with PC-3 prostate, -17.6% (active); in the assay on SK-MEL-5 melanoma, -97.5% (active). For the same compound, the growth with UACC-62 melanoma was -61.3% (active); in the assay with LOX IMVI melanoma, -82.4% (active); in the assay on SK-MEL-28 melanoma, -75.5% (active); in the assay with SK-MEL-2 melanoma it was -39.5% (active); in the assay with SN12C renal, -8.33% (active); in the assay with UO-31 renal it was -87.2% (active). Moreover, the growth was -22.5% (active) with TK-10 renal; -75% (active) in the assay with ACHN renal; -49.9% (active) with CAKI-1 renal; -27.6% (active) with A498 renal; -17.9% (active) in the assay on CCRF-CEM leukemia; -2.68% (active) with MOLT-4 leukemia.

`O=C(Nc1cc(C(F)(F)F)cc(C(F)(F)F)c1)Nc1ccc(OCc2nnc(-c3ccc(Cl)cc3)o2)c(F)c1`: the growth in the assay with HCT-15 colon is 13.6%; with SNB-75 CNS, 14.8%; with SNB-19 CNS it was 23%; in the assay on U251 CNS, 1.55% (active); in the assay on SK-MEL-5 melanoma, -29.6% (active); with UACC-62 melanoma it was 27.7%. For the same compound, the growth in the assay on LOX IMVI melanoma was 3.82% (active); in the assay on SK-MEL-28 melanoma it was 28.8%; in the assay with SK-MEL-2 melanoma it was -37.9% (active); with SN12C renal it was 11.1%; in the assay on UO-31 renal, -2.51% (active); with TK-10 renal, 21.1%. Further, the growth with ACHN renal was -6.91% (active); with CAKI-1 renal, 4.76% (active); in the assay with A498 renal, -7.1% (active); in the assay on CCRF-CEM leukemia, 6.66% (active); with MOLT-4 leukemia, 18%.
